# TRPML1 blocker – inhibitors of human TRPML1 channel | Q9GZU1 | TRPML1-inducible cells, Ca2+ dye fluorescence, FDSS; hits give low values; inhibition of EC80 agonist-evoked calcium signal | activity change, negative = inhibition, % (no concentration beside the values) | actives 0.02% (n = 390,000) | AID 624415; in the data active = activity change below about -50%; inconclusive = between about -30% and that limit;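 also: stimulus is agonist 54-4 at its EC80 concentration; % is scaled to controls: 0 for no effect and ±100 for the full control effect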
# Target sequence (Q9GZU1 whole entry, looked up): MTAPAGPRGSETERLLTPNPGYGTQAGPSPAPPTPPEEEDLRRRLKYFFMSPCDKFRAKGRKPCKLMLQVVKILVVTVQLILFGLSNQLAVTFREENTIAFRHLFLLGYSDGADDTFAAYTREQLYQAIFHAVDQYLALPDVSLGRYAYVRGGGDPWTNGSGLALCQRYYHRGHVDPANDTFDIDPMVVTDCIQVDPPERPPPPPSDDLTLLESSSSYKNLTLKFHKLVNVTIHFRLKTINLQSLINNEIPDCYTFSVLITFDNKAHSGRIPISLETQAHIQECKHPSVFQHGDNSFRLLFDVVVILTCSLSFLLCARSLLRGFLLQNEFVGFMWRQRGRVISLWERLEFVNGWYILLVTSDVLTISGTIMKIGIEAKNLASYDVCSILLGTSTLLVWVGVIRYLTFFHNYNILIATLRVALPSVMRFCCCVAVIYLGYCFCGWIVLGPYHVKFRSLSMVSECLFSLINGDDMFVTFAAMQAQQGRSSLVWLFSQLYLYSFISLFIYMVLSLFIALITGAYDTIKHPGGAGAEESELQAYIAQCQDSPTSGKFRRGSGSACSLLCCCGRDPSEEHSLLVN
#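 Calcium fluorescence in TRPML1-DL cells induced overnight with Tet: a 110 s read after compound pin addition, then a 110 s antagonist read after challenge with 54-4 at 4 uM final (EC80).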
# TRHR PAM – allosterically enhances the human TRH receptor; enhancement, % at 2 µM; P34981; TRHR cells, fluo-8 calcium fluorescence, EC20 TRH enhancement; actives 0.66% (n = 360,000); in the data active = enhancement above about 30%; also: 0% is about no effect
#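 Enhancer read-out: after compound pinning and an initial kinetic agonist-mode read, an EC20 of TRH (10 nM final) was injected and fluo-8 calcium signal (Ex 480/Em 530) followed at 1 s/cycle for 100 cycles in TRHR-expressing cells.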
# TRPML1 ag – agonists of human TRPML1 channel. TRPML1-expressing cells, Ca2+ dye fluorescence, FDSS. Q9GZU1. AID 624414. activation, % (test concentration not listed). actives 0.12% (n = 410,000); in the data active = activation above about 50%; inconclusive = mostly about 30% to 49%; also: 0% is about no effect
#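 Tet-induced TRPML1-DL cells, 1,500 per well, cultured overnight, were loaded with a no-wash Ca2+ dye for 45–90 min. Calcium fluorescence was recorded on the FDSS for 110 s after compound addition, before the EC80 agonist (4 uM 54-4) was added.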
# TRHR agonist – agonists of human TRH receptor. P34981. TRHR cells, calcium flux fluo-8, FDSS agonist mode. activation, % at 2 µM. actives 0.18% (n = 360,000). AID 493084; in the data active = activation above about 30%; also: 0% is about no effect
#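 TRHR-expressing cells loaded with fluo-8 calcium dye; 23 nL library compound pin-transferred, kinetic FDSS fluorescence (Ex 480/Em 530) recorded about 180 s for agonist-induced calcium release, before a 10 nM TRH EC20 addition for potentiator mode.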
# Starred values were filed as active, the others as inactive; ? = inconclusive; · = not tested or not shown. Hits are enriched below; roughly 0.81% of the tested compounds scored in any of these assays.
SMILES,TRPML1 blocker,TRHR PAM,TRPML1 ag,TRHR agonist
O=C(c1cccc2ccccc12)C1CCCN(C(=O)CCN2CCCO2)C1 (stereo not given),1,38*,0,-1
Cc1cc2c(s1)c1cnn(Cc3ccc(C(C)(C)C)cc3)c(=O)c1n2C,·,2,·,0
Cc1cc(OCC(=O)Nc2nnc(C3CC3)s2)ccc1C(C)C,-1,36*,2,2
CC(=O)OC1COC(N2CCc3ccccc32)C(OC(C)=O)C1OC(C)=O (stereo not given),-14,36*,0,0
CCCCCCc1cc2cc(-c3nnc(-c4cccc(Cl)c4)o3)c(=O)oc2cc1O,40,-2,14,72*
CSc1ccc(/C=C2\C=C(C(O)c3ccc(SC)cc3)c3ccccc32)cc1 (stereo not given),·,·,0,·
O=C(NCCS(=O)(=O)N1CCCC1)c1ccccc1,-15,5,2,-1
N#Cc1nc(Nc2cc(Cl)cc(Cl)c2)nc(NC2CCCC2)n1,·,3,·,2
CC(=O)Nc1ccc(Nc2cc(-c3ccccc3)nc3ncnn23)cc1,3,38*,1,-1
CCn1c(CCc2ccccc2)nnc1SCC(N)=O,0,-2,0,0
Cc1ccc(N2C(N)=C(C#N)C(c3ccsc3)C3=C2CC(C)(C)CC3=O)cc1 (stereo not given),-2,5,57*,-1
O=C(Nc1cccc(C(=O)O)c1)/C(=C\c1ccc2c(c1)OCO2)NC(=O)c1ccco1,-17,33*,0,1
CC(C)c1ccc(S(=O)(=O)/N=C2\C=C(NS(=O)(=O)c3ccccc3)C(=O)c3ccccc32)cc1,6,21,4,-1
CCOC(=O)c1noc2nc(C)n(CC(=O)NC(C)CC)c(=O)c12 (stereo not given),?,34*,0,0
COCCN1C(=O)/C(=C/c2ccc(N3CCCC3)cc2)SC1=S,-11,-5,60*,44*
COc1cc(Cl)c(C)cc1Nc1nc2ccccc2c2nnc(C)n12,26,33*,1,0
N=C1/C(=C/c2coc3ccccc3c2=O)C(=O)N=C2SC(c3ccco3)=NN12,-16,-2,81*,6
COc1cc(/C=C2\SC(=S)N(C(C(=O)O)c3ccccc3)C2=O)ccc1O (stereo not given),-6,0,15,50*
O=C(CCn1c(=O)[nH]c2ccsc2c1=O)N1CCN(c2ccc([N+](=O)[O-])cc2)CC1,12,36*,3,0
Cc1cc2c(s1)c1cnn(Cc3c(F)cc(F)cc3F)c(=O)c1n2C,·,-2,·,0
Cc1ccc(-n2c(-c3nn(C)cc3Cl)n[nH]c2=S)cc1,24,31*,0,2
CC12CCC(C(=O)N(c3ccccc3Cl)C1=O)C2(C)C (stereo not given),2,34*,0,0
CC1Cc2cc(S(=O)(=O)NCc3ccc(N(C)C)cc3)ccc2N1C(=O)C1CCC1 (stereo not given),1,45*,-1,0
CCOC(=O)C1CCCN(c2c(NCCCN(CC)c3cccc(C)c3)c(=O)c2=O)C1 (stereo not given),13,76*,-1,0
CCCc1cc(=O)oc2cc(C)c3c(-c4ccccc4)coc3c12,1,49*,1,0
SMILES,TRPML1 blocker,TRHR PAM,TRPML1 ag,TRHR agonist
Cc1ccc(NC(=O)C2(c3ccc([N+](=O)[O-])cc3)CCCC2)cc1,-3,33*,1,5
Cc1cc(N2CCCCC2)nc(NCc2ccccc2)n1,7,-19,?,15
COc1ccccc1N=Nc1[nH]c2ccc(C)cc2c1O,7,34*,1,0
CCC1CCCCN1C(=O)c1cc2c(=O)n3cccc(C)c3nc2s1 (stereo not given),2,39*,0,0
c1ccc(-n2ncc3c(NCCN4CCOCC4)ncnc32)cc1,-5,33*,2,0
CN(C)c1ccc(/C=C/c2c(F)cnc3ccccc23)cc1,·,·,4,·
O=[N+]([O-])c1ccc2c(c1)C=C/C2=C\c1ccc(C=S)cc1,·,·,-1,·
CC(C)(C)c1ccccc1Nc1nc(C#N)nc(NC2CCCC2)n1,·,0,·,-2
O=C(c1cc(C2CC2)nn1-c1ccccc1)N1CCN(c2ccccc2O)CC1,-12,·,0,·
C[C@@H](Nc1nc(Cl)nc2nc[nH]c12)c1ccccc1,·,·,0,·
COc1cc(/C=C2\SC(=Nc3ccc(Cl)c(C(=O)O)c3)NC2=O)c(Br)c(Br)c1O,-4,93*,67*,212*
